Measured potencies and affinities stand elsewhere. Activity calls are given as the source filed them. The rule behind the calls is not given here.
Each molecule was assayed against Peroxisome proliferator-activated receptor gamma (Homo sapiens) (UniProt P37231) (assay: PPARg ligand-binding domain binders, dose response, PPARg partial agonist project, biochemical, fluorescence polarization, PolarScreen (AID 504453)). Details: fluorescence polarization competition; series mostly up to 10 µM.
Chain of Peroxisome proliferator-activated receptor gamma (Homo sapiens) (P37231 232-505 limits assumed): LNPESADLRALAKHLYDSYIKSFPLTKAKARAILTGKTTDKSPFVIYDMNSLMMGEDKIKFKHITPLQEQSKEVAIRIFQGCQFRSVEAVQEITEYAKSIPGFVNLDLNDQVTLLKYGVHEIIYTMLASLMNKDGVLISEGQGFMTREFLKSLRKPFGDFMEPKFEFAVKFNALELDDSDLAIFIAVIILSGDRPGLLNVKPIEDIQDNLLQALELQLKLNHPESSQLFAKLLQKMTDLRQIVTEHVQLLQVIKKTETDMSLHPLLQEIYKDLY

outcome, inactive:
COc1ccc2c(c1)c(=O)c(C(=O)c1ccc(F)cc1)cn2CC(=O)Nc1ccc(F)cc1
CCOc1ccc(C2c3[nH]c4ccccc4c3CCN2Cc2cccn2-c2ncccn2)cc1 (stereo unspecified)
O=C(Nc1ccccc1Cl)C(=O)c1cn(CC(=O)N2CCOCC2)c2ccccc12
O=C(C1=C(O)C(=O)N(c2nc3ccc(Cl)cc3s2)C1c1ccco1)c1ccco1 (stereo unspecified)
Cc1cc(C(=O)CN2C(=O)C(=O)N(Cc3ccccc3)C2=O)c(C)n1-c1ccc2c(c1)OCCO2
CN1CCN(S(=O)(=O)c2ccc(Sc3nc4ccccc4[nH]3)c3nsnc23)CC1
COc1ccccc1N1C(=O)C2C(C(=O)c3ccccc3)=NN(c3ccc(C)cc3)C2C1=O (stereo unspecified)
O=C(CSc1nc(=O)n(CCN2CCOCC2)c2c1CCCC2)Nc1cccc([N+](=O)[O-])c1
COc1cccc(Cn2nc3c4cc(F)ccc4n(Cc4ccc(F)cc4)cc-3c2=O)c1
COc1ccc2c(c1)c(=O)c(C(=O)c1ccc(C)cc1)cn2CC(=O)Nc1ccc(F)cc1
COc1ccccc1-n1cc(C(=O)c2cc(Cl)ccc2O)cc(C#N)c1=O

Source: PubChem BioAssay AID504453 (The Scripps Research Institute Molecular Screening Center, 2011)
